Measurements published in PubChem BioAssay (NCATS).
Records with an inconclusive call do not appear. Where a call stands in place of a potency, no number is given. The source made the active and inactive calls. Calls follow the shape of the full dose curve; tested in HEK293 reporter line.

Assay: qHTS for Inhibitors of the Functional Ribonucleoprotein Complex (vRNP) of Lassa (LASV) Arenavirus: LASV Primary Screen - GLuc reporter signal (AID 1347082); also: nearly all actives have a fitted effect of over 60% in size
Settings: LASV minigenome vRNP, Gaussia luciferase reporter; series mostly up to 57.5 µM
Potency is read from the fitted curve at half-maximal effect.

Structure (SMILES)	Potency
CC(C)=CCC/C(C)=C/CC/C(C)=C/CCC(=O)OC/C=C(\C)CCC=C(C)C	inactive
CN[C@@H]1[C@H](O)[C@H](NC)[C@H]2O[C@@]3(O)C(=O)C[C@@H](C)O[C@H]3O[C@@H]2[C@H]1O	inactive
CC(=O)NS(=O)(=O)c1ccc(N)cc1	inactive
CC(=O)OC(C)C[N+](C)(C)C (centres undefined)	inactive
CC(O)(P(=O)(O)O)P(=O)(O)O	inactive
O=[N+]([O-])c1ccc(/C=N\O)o1	inactive
CN1Cc2cc(C(=O)N3CCC(C4CCNCC4)CC3)ccc2NC(CC(=O)O)C1=O (centres undefined)	inactive
CC(N)CCCC(C)(C)O (centres undefined)	inactive
CCCN1CCCC[C@H]1C(=O)Nc1c(C)cccc1C	inactive
C[C@H](NC(CCc1ccccc1)C(=O)O)C(=O)N1CCC[C@H]1C(=O)O (some centres undefined)	inactive
O=C(O)C(S)C(S)C(=O)O (centres undefined)	inactive
O=c1[nH]cnc2nc[nH]c12	inactive
CCCCCC[C@@H](CCC)C(=O)O	inactive
CC(=O)O[C@]1(C(C)=O)CC[C@H]2[C@@H]3C[C@H](C)C4=CC(=O)CC[C@]4(C)[C@H]3CC[C@@]21C	inactive
CN(C)CCN1CCN(c2cccc(Cl)c2)C1=O	inactive
CCOc1ccc2nc3cc(N)ccc3c(N)c2c1	inactive
O=C(O)CNC(=O)c1ccccc1	inactive
O=C(O)Cc1csc(-c2ccc(Cl)cc2)n1	inactive
O=C(NC(Cc1cc(=O)[nH]c2ccccc12)C(=O)O)c1ccc(Cl)cc1 (centres undefined)	inactive
CN(C)CCOC(=O)COc1ccc(Cl)cc1	inactive

Structure (SMILES)	Potency
C[N+](C)(CCOc1ccccc1)Cc1cccs1	inactive
CN1C(C(=O)Nc2ccccn2)=C(O)c2sccc2S1(=O)=O	inactive
CCOc1nc2cccc(C(=O)O)c2n1Cc1ccc(-c2ccccc2-c2nn[nH]n2)cc1	inactive
CC(=O)NC(=O)c1ccccc1O	inactive
Cc1nc2ccccn2c(=O)c1CCN1CCC(C(=O)c2ccc(F)cc2)CC1	inactive
CC(=O)OC[C@H]1O[C@@H](OC(C)=O)[C@H](OC(C)=O)[C@@H]1OC(C)=O	inactive
CCOC(=O)Oc1ccc(CCNC(=O)[C@H](CCSC)NC(C)=O)cc1OC(=O)OCC	inactive
Cc1c[nH]c2ccccc12	inactive
COc1cccc2c1C(=O)c1c(O)c3c(c(O)c1C2=O)C[C@@](O)(C(C)=O)C[C@H]3O[C@H]1C[C@H](N)[C@H](O)[C@H](C)O1	1220 nM (active)
Cc1onc(-c2c(Cl)cccc2Cl)c1C(=O)Cl	inactive
Cc1ncc([N+](=O)[O-])n1CC(O)CCl (centres undefined)	inactive
CCCCCCCC/C=C/C(=O)O	inactive
Cc1ccc(-c2ccccc2C#N)cc1	inactive
NC(N)=NS(=O)(=O)c1ccc(N)cc1	inactive
NCCc1ccn[nH]1	inactive
O=C1CC2(CCCC2)CC(=O)N1	inactive
CC(=O)CC/C=C(\C)CC/C=C(\C)CC/C=C(\C)CCC=C(C)C	inactive
N#CC1(c2ccc(F)cc2)CCC(=O)CC1	inactive
C[C@](N)(Cc1ccc(O)cc1)C(=O)O	inactive
